Inconclusive results are not listed. Calls of active or inactive are those of the source. The calls were made as follows, unless noted: active = hit-call score of the fitted dose curve at least 0.9, where 1 is the maximum; inactive = score below 0.9.
Experiments:
[1] = CCTE_Mundy_HCI_Cortical_Synap_Neur_Matur_NeuriteSpotCountPerNeuron: CCTE's Synaptogenesis and Neurite Maturation Assay in rat cortical cells for Neurite Spot Count per Neuron Count, Mundy Lab (AID 2284215)
In short: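 Rat primary cortical cells received AraC at DIV 5, then chemicals with a media change at DIV 7, and were fixed at DIV 12. Synaptophysin puncta on MAP2-stained neurites per neuron were counted by high-content imaging, fitted relative to DMSO.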

[2] = CCTE_Mundy_HCI_Cortical_Synap_Neur_Matur_SynapseCount: CCTE's Synaptogenesis and Neurite Maturation Assay in rat cortical cells for Synapse Count, Mundy Lab (AID 2284218)
In short: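 Rat primary cortical cells in 96-well plates received AraC at DIV 5 and were dosed with chemicals at DIV 7 with media change, through DIV 12 (288.33 h). Synapses per neuron counted by high-content imaging of MAP2/synaptophysin/Hoechst staining, versus DMSO baseline.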

[3] = CCTE_Mundy_HCI_Cortical_Synap_Neur_Matur_NeuriteCount: CCTE's Synaptogenesis and Neurite Maturation Assay in rat cortical cells for Neurite Count, Mundy Lab (AID 2284222);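 also: exposure from day 7 to day 12 in vitro with readout at day 12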
In short: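 Rat cortical neurons, 96-well; AraC DIV 5; chemical + media change DIV 7; end DIV 12. Fix PFA/Hoechst, anti-MAP2 + anti-synaptophysin IF. HCI neurite count vs DMSO baseline.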

[4] = CCTE_Mundy_HCI_Cortical_Synap_Neur_Matur_CellBodySpotCount: CCTE's Synaptogenesis and Neurite Maturation Assay in rat cortical cells for Cell Body Spot Count, Mundy Lab (AID 2284223)
In short: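 Rat primary cortical cultures received AraC at DIV 5 to arrest glia, were dosed with chemical at DIV 7 with media change, and were fixed at DIV 12 (288.33 h). Synaptophysin puncta on MAP2-positive cell bodies per neuron were counted by high-content imaging versus DMSO.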

[5] = CCTE_Mundy_HCI_hNP1_Pro_ResponderAvgInten: CCTE's Proliferation Assay in human neuroprogenitor cells, Mundy Lab (AID 2284224; active = hit-call score of the fitted dose curve at least 0.9, where 1 is the maximum;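 also: human neural progenitor cells hNP1 derived from WA09 embryonic stem cells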)
In short: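 Proliferation read as average intensity of BrdU-positive cells, imaged at 26.25 h post-dosing: chemical exposure started after 40–44 h culture, BrdU during final 4 h, paraformaldehyde fixation. Positive-direction fit relative to DMSO.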

[6] = UKN2_HCS_IMR90_cell_viability: Viability Assessment in the University of Konstanz (UKN) Leist Lab Neural Crest Cell Migration Assay in human induced IMR90 Pluripotent Stem Cells (UKN2) (AID 2284233);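 also: viability of neural crest cells differentiated from IMR90 iPSC measured by calcein-AM fluorescence imaging; cells exposed to compound for 24 h after a 24 h migration phase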
In short: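 Neural crest cells derived from IMR90 iPSC migrate into a stopper-free zone for 24 h in EGF/FGF medium, then are exposed to compound for 24 h. Viability assessed by calcein-AM and Hoechst staining with high-content imaging, fitted bidirectionally versus DMSO.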

[7] = CCTE_Mundy_HCI_Cortical_NOG_NeuronCount: CCTE's Neurite Outgrowth Assay in rat cortical cells for Neuron Count, Mundy Lab (AID 2284236; active = hit-call score of the fitted dose curve at least 0.9, where 1 is the maximum;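 also: neurons counted by imaging betaIII-tubulin and Hoechst stained cortical cells; cells exposed to compound for about 48 hours before fixation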)
In short: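 Read-out: neuron number by high-content imaging of betaIII-tubulin (Alexa Fluor-488) and Hoechst-labelled rat primary cortical cells.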

[8] = CCTE_Mundy_HCI_Cortical_NOG_BPCount: CCTE's Neurite Outgrowth Assay in rat cortical cells for Branch Point Count, Mundy Lab (AID 2284237)
In short: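 Measured 50.33 h after dosing, this morphology endpoint uses rat primary cortical cultures labelled for betaIII-tubulin. Branch points are quantified by high-content imaging, with DMSO as negative control and baseline.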

[9] = CCTE_Mundy_HCI_hNP1_Casp3_7: CCTE's Caspase-Glo 3/7 Assay in human neuroprogenitor cells for Apoptosis, Mundy Lab (AID 2284240)
In short: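 Luminescent caspase-3/7 readout, 26.5 h post-dose, in human neural progenitor cells from WA09 embryonic stem cells. Cells grew 40–44 h at 37 °C, 5% CO2 before chemical addition. Activity analysed as signal increase over DMSO baseline.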

[10] = CCTE_Mundy_HCI_hNP1_CellTiter: CCTE's Cell Titer-Glo 2 Assay in human neuroprogenitor cells for Viability, Mundy Lab (AID 2284241; active = hit-call score of the fitted dose curve at least 0.9, where 1 is the maximum)
In short: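 Viability read as luminescent ATP content (CellTiter-Glo, 30 min room temperature) twenty-four hours after dosing, relative to DMSO. Cells: WA09-derived hNP1 neuroprogenitors on poly-L-ornithine/laminin, plated 40 to 44 hours before chemical.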

[11] = CCTE_Mundy_HCI_Cortical_Synap_Neur_Matur_NeuronCount: CCTE's Synaptogenesis and Neurite Maturation Assay in rat cortical cells for Neuron Count, Mundy Lab (AID 2284242; active = hit-call score of the fitted dose curve at least 0.9, where 1 is the maximum)
In short: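 Rat primary cortical cells received AraC at DIV 5 to arrest glia, then were dosed with chemicals at DIV 7 through DIV 12. Fixed cells were stained for nuclei, MAP2 and synaptophysin, and neurons were counted by high-content imaging relative to DMSO.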

[12] = IUF_NPC2c_oligodendrocyte_migration_120hr: Leibniz Research Institute for Environmental Medicine (IUF) 120-hour Neural Progenitor Cell Migration Assay for Oligodendrocyte Migration (NPC2c) (AID 2284297);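 also: O4-positive oligodendrocyte migration distance divided by radial glia migration distance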
In short: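 Human fetal cortex-derived neural progenitor spheres (0.3 mm) were plated on poly-D-lysine/laminin in N2 differentiation medium and exposed to 7 concentrations for 120 h, with half-medium renewal at day 3. Oligodendrocyte migration distance was normalized to radial glia migration, relative to DMSO.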

[13] = IUF_NPC2a_radial_glia_migration_120hr: Leibniz Research Institute for Environmental Medicine (IUF) 120-hour Neural Progenitor Cell Migration Assay for Radial Glia Migration (NPC2a) (AID 2284298)
In short: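 Single 0.3 mm primary human fetal-cortex (GW 16-19) NPC spheres were plated on poly-D-lysine/laminin in N2 differentiation medium and exposed from day 0 for 120 h, half-medium refreshed day 3. Migration distance came from Hoechst nuclei-density imaging, relative to DMSO.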

[14] = IUF_NPC2a_radial_glia_migration_72hr: Leibniz Research Institute for Environmental Medicine (IUF) 72-hour Neural Progenitor Cell Migration Assay for Radial Glia Migration (NPC2a) (AID 2284299)
In short: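 Human fetal cortex (GW 16-19) neural progenitor spheres, 0.3 mm, plated on poly-D-lysine/laminin in N2 differentiation medium with compound from day 0. Radial glia migration distance (um, sphere core edge to migration edge) measured manually in four directions on 72 h brightfield images; well mean used.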

[15] = IUF_NPC2b_neuronal_migration_120hr: Leibniz Research Institute for Environmental Medicine (IUF) 120-hour Neural Progenitor Cell Migration Assay for Neuron Migration (NPC2b) (AID 2284300)
In short: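 Primary human fetal cortex neural progenitor spheres (0.3 mm) plated on poly-D-lysine/laminin in N2 differentiation medium, exposed 120 h with half-medium refresh at day 3. TUBB3-stained neuron distance from sphere core, normalized to radial glia migration, versus DMSO.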

[16] = IUF_NPC3_neuronal_differentiation_120hr: Leibniz Research Institute for Environmental Medicine (IUF) 120-hour Neuronal Differentiation Assay (NPC3) (AID 2284301)
In short: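 Human fetal (GW 16-19) neural progenitor spheres (0.3 mm) plated on poly-D-lysine/laminin in N2 differentiation medium, exposed 120 h at 37C with half-medium renewal day 3; 7 concentrations. TUBB3+ cells as % of Hoechst nuclei, CNN-identified; DMSO baseline.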

[17] = IUF_NPC4_neurite_area_120hr: Leibniz Research Institute for Environmental Medicine (IUF) 120-hour Neuronal Morphology Assay for Neurite Area (NPC4) (AID 2284305; active = hit-call score of the fitted dose curve at least 0.9, where 1 is the maximum)
In short: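 Human fetal neural progenitor spheres (0.3 mm) plated on poly-D-lysine/laminin in N2 differentiation medium, exposed 120 h (7 concentrations, DMSO ≤0.1%, half-medium refresh day 3). Fixed, TUBB3 immunostained; mean neurite area per neuron by Omnisphero skeletonization.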

[18] = IUF_NPC2-5_cytotoxicity_72hr: Cytotoxicity Assessment at 72 hours in the Leibniz Research Institute for Environmental Medicine (IUF) Neural Progenitor Cell Migration and Differentiation Assay for Cytotoxicity (NPC2-5) (AID 2284306; active = hit-call score of the fitted dose curve at least 0.9, where 1 is the maximum;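 also: LDH release into supernatant measured by resorufin fluorescence marking membrane damage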)
In short: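 Human fetal primary neural progenitor spheres (0.3 mm) plated on poly-D-lysine/laminin in N2 differentiation medium, exposed from day 0 at 37C. LDH-dependent resazurin-to-resorufin fluorescence in supernatant at 72 h; 7 concentrations, DMSO at most 0.1%.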

[19] = IUF_NPC2-5_cell_number_120hr: Cell Number Assessment at 120 hours in the Leibniz Research Institute for Environmental Medicine (IUF) Neural Progenitor Cell Migration and Differentiation Assay (NPC2-5) (AID 2284308);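 also: count of Hoechst-stained nuclei in migration zone around plated human neural progenitor spheres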
In short: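 Primary human fetal neural progenitor spheres (GW 16-19, 0.3 mm) plated on poly-D-lysine/laminin in N2 differentiation medium, exposed from day 0 for 120 h with half-medium refresh at day 3; Hoechst-positive nuclei counted in migration area versus DMSO control.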

[20] = IUF_NPC2-5_viability_120hr: Viability Assessment at 120 hours in the Leibniz Research Institute for Environmental Medicine (IUF) Neural Progenitor Cell Migration and Differentiation Assay (NPC2-5) (AID 2284312)
In short: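 Human fetal neural progenitor spheres (0.3 mm) plated on poly-D-lysine/laminin in N2 differentiation medium, exposed 120 h with half-medium refresh at day 3. Viability by alamar blue resazurin fluorescence; 7 concentrations, DMSO max 0.1%.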

[21] = CCTE_Mundy_HCI_iCellGluta_NOG_NeuriteLength: CCTE's Neurite Outgrowth Assay in iCellGluta cells for Neurite Length, Mundy Lab (AID 2284318; active = hit-call score of the fitted dose curve at least 0.9, where 1 is the maximum)
In short: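 Automated high-content imaging of betaIII-tubulin (Alexa Fluor-488) and Hoechst-stained cells gave neurite length, normalized to the DMSO baseline.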

[22] = IUF_NPC1_cytotoxicity_72hr: Cytotoxicity Assessment at 72 hours in the Leibniz Research Institute for Environmental Medicine (IUF) Neural Progenitor Cell Proliferation Assay (NPC1) (AID 2284332; active = hit-call score of the fitted dose curve at least 0.9, where 1 is the maximum;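 also: rising LDH signal means more cytotoxicity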)
In short: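 Single human fetal cortex neural progenitor spheres (GW 16-19, 0.25-0.35 mm) in EGF/FGF proliferation medium were exposed to compound for 72 h at 37C without renewal. Medium LDH release was read as resorufin fluorescence and fitted as gain-of-signal.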

[23] = CCTE_Mundy_HCI_iCellGluta_NOG_NeuriteCount: CCTE's Neurite Outgrowth Assay in iCellGluta cells for Neurite Count, Mundy Lab (AID 2284342; active = hit-call score of the fitted dose curve at least 0.9, where 1 is the maximum;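 also: chemical exposure about 48 hours starting 2 hours after plating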)

Measured: outcome

CC(=O)N[C@@H](CC(=O)O)C(=O)O
inactive: all assays above

— PubChem BioAssay (EPA / NIEHS)
